USP2a inh: blocks human ubiquitin-specific protease USP2a; Potency, µM (highest dose often 38.3 µM), without a hit: at the top dose activity change, negative = inhibition, usual class: inhibitors; USP2 core, Ub-CHOP2 coupled fluorogenic reporter, 485/531; AID 463254; actives 0.01% (n = 330,000);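 further: potency means the concentration at half of the fitted maximal effect; plate controls were DMSO wells for no effect and full inhibition by NEM control for full effect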
Target sequence (O75604 whole entry, looked up): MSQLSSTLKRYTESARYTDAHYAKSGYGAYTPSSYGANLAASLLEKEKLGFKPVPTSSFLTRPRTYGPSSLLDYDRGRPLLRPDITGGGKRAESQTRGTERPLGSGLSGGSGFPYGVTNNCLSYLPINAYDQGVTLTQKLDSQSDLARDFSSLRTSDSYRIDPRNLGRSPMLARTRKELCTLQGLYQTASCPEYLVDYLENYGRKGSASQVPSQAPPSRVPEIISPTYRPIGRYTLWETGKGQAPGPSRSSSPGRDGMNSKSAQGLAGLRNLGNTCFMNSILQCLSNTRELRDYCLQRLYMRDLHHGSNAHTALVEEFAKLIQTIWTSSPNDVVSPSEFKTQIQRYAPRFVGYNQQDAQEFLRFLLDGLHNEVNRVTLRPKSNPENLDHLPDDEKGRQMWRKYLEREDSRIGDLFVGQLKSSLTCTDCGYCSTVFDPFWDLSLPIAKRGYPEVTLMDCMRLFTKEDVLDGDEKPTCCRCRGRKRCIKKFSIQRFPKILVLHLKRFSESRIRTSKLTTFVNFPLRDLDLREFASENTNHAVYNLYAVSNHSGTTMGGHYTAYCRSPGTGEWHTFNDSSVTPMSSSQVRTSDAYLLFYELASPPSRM
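Cell-free coupled assay: 10nM USP2 core preincubated 30min RT with compound in Tris-HCl pH 8.0/CaCl2/CHAPS buffer, then 25nM Ub-CHOP2 and 25nM reporter substrate; fluorescence (Ex 485/Em 531) read after 60min RT, normalized to NEM inhibition, concentration-response curves fitted.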
Eya2 phos inh: inhibitors of human Eya2 phosphatase activity; actives 0.006% (n = 330,000); recombinant Eya2, OMFP fluorescence dephosphorylation (OMFP is methylfluorescein phosphate); AID 488837; Potency, µM (highest dose often 76.9 µM), without a hit: top-dose activity, negative = inhibition, usual class: inhibitors; further: potency means the concentration at half of the fitted maximal effect; on the % scale 0 is the no-effect control and ±100 the full control effect
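Eya2 (0.2 uM) preincubated 10 min at ambient with compound, then OMFP substrate added at 50 uM; 10 min reaction in 50 mM HEPES pH 7.5, 50 mM NaCl, 5 uM MgCl2, 0.05% BSA, 1 mM DTT. Fluorescence read at Ex 485/Em 525 nm.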
D1 ag: activates the human D1 dopamine receptor; P21728; HEK293 T-REx D1 cells, calcium flux, agonist mode; activation, % at 2 µM; actives 1% (n = 360,000); AID 504660; in the data active means activation above about 30%; further: 0% is about no effect
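Inducible HEK293 T-REx D1 cells, force-coupled to calcium signalling, were plated at 4000 cells/well with tetracycline and held overnight at 30 C. After no-wash calcium dye loading, compound-evoked calcium rise over 180 s flagged agonists.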
D1 antagonist: human D1 dopamine receptor antagonism; P21728; HEK293 TREx D1 cells, calcium flux, dopamine EC80; stronger effect = lower value; activity change, negative = inhibition, % at 10 µM; actives 3.2% (n = 360,000); in the data active means activity change below about -30%; further: on the % scale 0 is the no-effect control and ±100 the full control effect
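Calcium flux readout: force-coupled, inducible Hek293 Trex D1 line, cells induced overnight at 30 C with tetracycline, dye-loaded 30–90 min at RT. Antagonism scored against EC80 dopamine challenge given 180 s after compound.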
GALK inh: galactokinase (human) inhibition. AID 1868. Purified GALK, Kinase-Glo residual ATP luminescence. Potency, µM (doses to about 57.5 µM), for the others: at the highest dose activity change, negative = inhibition, actives largely listed as inhibitors. P51570. actives 0.007% (n = 270,000); further: potency means the concentration at half of the fitted maximal effect; on the % scale 0 is the no-effect control and ±100 the full control effect
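Compounds were pin-transferred into ATP buffer (35 uM final), then GALK plus galactose (5 nM, 100 uM final) was added. After 1 h at room temperature, Kinase-Glo Plus was added and luminescence read after 10 min.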
D1 PAM: potentiators of human D1 dopamine receptor; AID 504651; actives 0.036% (n = 360,000); potentiation, % at 10 µM; HEK293 TREx D1 cells, calcium flux, dopamine EC20 potentiation; P21728; in the data active means potentiation above about 30%; further: 0% is about no effect
An asterisk follows results filed as active; . = not tested or not shown; ! = a repeat was not active. Only some compounds are listed: those with a hit (about 3.9% of all), similar ones and a draw of the others. Unless noted, the call rests on the fitted dose curve; in most records, active means well fitted inhibition curve with a large enough effect; inconclusive means small, poorly fitted or top-dose-only effect, or effect the other way; inactive means flat fitted curve, though single readings scatter.

SMILES	USP2a inh	Eya2 phos inh	D1 ag	D1 antagonist	GALK inh	D1 PAM
COc1cccc(NC(=O)Nc2ccc(CC(=O)O)cc2)c1	-0.9%	-1.9%	1.4	1.8	15.5%	-0.8
COc1ccc(CCNC(=O)c2ccccc2NC(=O)CN2CCN(c3ccccc3O)CC2)cc1	0.9%	-8.6%	-0.5	3.8	.	-4.9
COc1ccccc1N1CCN(CCCNC(=O)c2nnc(Cc3c(F)cccc3Cl)o2)CC1	.	.	8.7	-36.5*	.	-4.8
Cc1c2cnn(CC(=O)NC(C)C)c(=O)c2c(C)n1Cc1cccc(Cl)c1	.	.	10.9	-54.7*	.	-2.2
Cn1c(=O)[nH]c(=O)c2c1nc(CN1CCN(c3ccccc3)CC1)n2Cc1c(F)cccc1Cl	.	.	-1.0	-18.5	.	-4.0
CCN(CC)C(=O)c1ccc(-c2nnc(Nc3ccc(O)cc3)c3ccccc23)cc1	-3.3%	-10.4%	0.2	-2.8	-3.1%	43.1*
Cc1cccc2cc3c(N)c(C#N)sc3nc12	3.3%	-10.8%	12.4	-6.7	2.1%	1.6
Cc1ccsc1/C=C/C1=Cc2c(sc(NC(=O)CSc3n[nH]c(N)n3)c2C#N)C(C)(C)C1	-18.3%	9.4%	33.5*	148.7	-2.1%	97.9*
Cc1cc2c(s1)c1cnn(Cc3cccc(C(F)(F)F)c3F)c(=O)c1n2C	.	.	0.4	6.4	.	-3.8
CCOc1cccc(C2C(C(=O)c3ccco3)=C(O)C(=O)N2c2nnc(C)s2)c1 (stereo not drawn)	9.9%	-2.7%	25.4	-1.9	.	-2.2
O=C1CN(C(=O)CSc2nc3ccccc3c(=O)n2Cc2ccc(F)cc2)c2ccccc2N1	-12.8%	-2.5%	9.5	-58.8*	0.9%	-7.6
CCOc1ccccc1NC(=O)C1CCN(S(=O)(=O)c2cc(Br)cc3c2N(C(C)=O)CC3)CC1	.	.	0.0	-8.9	.	1.7
O=C(Nc1ccccc1C(=O)Nc1ccccn1)c1cc(F)c(F)cc1Cl	0.4%	-4.7%	7.0	-31.2*	-3.2%	-1.0
CC(=O)N1N=C(c2cccc(NS(C)(=O)=O)c2)CC1c1cccs1 (stereo not drawn)	0.7%	-0.5%	-0.2	-7.8	9.2%	2.5
CCOc1ccc(C(=O)N/N=C(\c2ccccc2)c2ccccn2)cc1	-12.9%	9.7%	1.5	-33.4*	-1.1%	-5.4
Clc1cc2c(c(CSc3nc4ccccc4n4cccc34)c1)OCOC2	-0.8%	0.5%	2.3	-47.4*	0.1%	2.7
COc1ccc(NC(=O)CSC2=Nc3ccccc3C3=NC(CC(=O)NCc4ccc5c(c4)OCO5)C(=O)N23)cc1 (stereo not drawn)	.	.	-0.8	7.9	.	-1.9
Cc1ccc(CNC(=O)CCS(=O)(=O)c2cc3c(cc2C)NC(=O)CO3)cc1	0.6%	5.6%	1.7	-31.8*!	.	-10.2
O=C1CCCc2ccccc2N1Cc1ccc(Cl)cc1	-1.0%	-3.3%	4.6	-20.8	-3.6%	-9.3
COC(=O)C1=CN(Cc2ccc(F)cc2)C=C(C(=O)OC)C1c1cc(OC)c(OC)c(OC)c1	1.5%	10.1%	0.1	-40.9*	-0.7%	-8.4
CN(C)S(=O)(=O)N1CCC(n2nccc2NC(=O)CCCc2ccccc2)CC1	-0.5%	9.3%	0.2	6.1	4.3%	0.6
O=C(CC(c1ccccc1)c1cc(Br)ccc1O)NCC1(c2ccccc2)CCCC1 (stereo not drawn)	.	.	3.2	-25.6	.	-5.3
Nc1cc2nc3ccccc3oc-2cc1=O	2.5%	-0.3%	33.0*	-8.8	2.8%	-0.2
CCc1ccccc1N1CC(c2nc3ccccc3n2CCCOc2ccc(Cl)cc2)CC1=O (stereo not drawn)	.	.	15.1	1.9	.	-1.4
CCOc1ccc(S(=O)(=O)N2CCN(c3c(C)cccc3C)CC2)c2ccccc12	.	.	2.9	35.8	.	-3.1
SMILES	USP2a inh	Eya2 phos inh	D1 ag	D1 antagonist	GALK inh	D1 PAM
O=C(Cc1cccs1)Nc1cccc(-c2nc3cc4ccccc4cc3[nH]2)c1	0.4%	-2.9%	0.1	-38.4*	1.7%	-5.5
COc1ccc(S(=O)(=O)Nc2ccc(CC#N)cc2)cc1	2.2%	3.3%	5.6	-33.1*	0.9%	-2.3
OC(CNC1CCCC1)COc1ccccc1Br (stereo not drawn)	-0.1%	0.2%	12.7	-36.2*	1.8%	-7.8
CCN(CC(=O)Nc1ccc(OC)cc1)C(=O)c1ccc(NS(=O)(=O)c2ccc(C(C)=O)cc2)cc1	1.2%	3.8%	2.5	2.4	.	-0.2
CC(=O)N1CCN(c2ccc(NC(=O)c3ccco3)cc2Cl)CC1	1.6%	3.0%	3.6	-9.8	-7.3%	-2.5
CCOc1ccc(NC(=O)CCCc2nnc3n(C)c(=O)c4sccc4n23)cc1	.	.	-0.6	8.4	.	-1.6
COCCN1C=C2C(=O)C(C)(OC(=O)c3cccs3)C(=O)C=C2C=C1CCCC(=O)OC (stereo not drawn)	-4.0%	7.5%	6.0	-35.9*	0.9%	-5.9
Cc1ccc(-n2ncc3c2CC(C)(C)CC3NC(=O)c2ccccn2)cc1 (stereo not drawn)	2.3%	-1.5%	1.3	-75.7*	2.0%	-2.5
Clc1cccc(C2Nc3cccc4cccc(c34)N2)c1Cl	0.5%	-5.5%	2.0	-35.8*	0.2%	-12.2
CC(C)(C)OC(=O)NCC(=O)NNC(=O)c1nc2ccccc2[nH]1	.	.	0.4	1.7	.	-3.7
Cc1ccc(C)c(NC(=O)Cn2c(=O)n(CC(=O)NCCc3ccccc3)c(=O)c3ccccc32)c1	.	.	-0.3	-8.9	.	6.4
O=C(Cn1cc(S(=O)(=O)c2ccc(F)cc2)c(=O)c2cc3c(cc21)OCO3)Nc1ccccc1	.	.	1.7	-33.9*	.	0.1
Cc1ccc(NC(=O)Cc2coc3ccc(C(C)C)cc23)cc1Cl	.	.	38.5*	-2.1	.	0.3
Cc1cccc(Cc2ccc(Cl)nn2)c1	-0.2%	14.9%	3.1	-38.1*	10.9%	-0.9
Cn1cc(C2=C(c3ccc(Cl)cc3Cl)C(=O)NC2=O)c2ccccc21	3.7%	13.0%	144.6*	22.8	.	1.8
CN(C(=O)CSc1nncn2c1cc1occc12)c1ccccc1	.	.	-1.4	-17.6	.	1.4
Cc1cccc(C)c1NC(=O)CCSCCc1ccccn1	.	.	2.9	-8.8	.	8.7
Cc1cc2c(s1)c1cnn(Cc3cc(F)c(F)c(F)c3)c(=O)c1n2C	.	.	0.7	-8.7	.	4.2
O=CNC1CCCc2c1[nH]c1ccc(Cl)cc21 (stereo not drawn)	1.2%	-0.4%	1.8	-37.2*	2.0%	-2.3
O=C(CCC1CCCN(C(=O)c2ccc3c(c2)OCO3)C1)NCc1ccc(F)c(F)c1 (stereo not drawn)	0.8%	1.5%	0.7	-30.0*	2.5%	-3.6
CN(c1ccc(OCC(=O)Nc2nc(-c3ccccc3)cs2)cc1)S(=O)(=O)c1ccc(F)cc1	-0.7%	4.7%	4.4	-19.1	1.7%	-2.8
Cc1ccc(Cn2ccn(Cc3ccccc3C)c(=O)c2=O)cc1	.	.	0.0	-3.3	.	-2.0
Cc1cc(C(=O)NCc2ccccc2Cl)n(-c2ccccc2)n1	1.4%	2.9%	0.5	-37.7*	-2.4%	-3.5
CCOC(=O)N1CCC(N2CCN(S(=O)(=O)c3ccc(OC)cc3)CC2)CC1	0.1%	0.4%	13.2	-35.8*	1.2%	-4.0

High-throughput results: PubChem BioAssay, National Center for Advancing Translational Sciences (NCATS)
